Results reported in PubChem BioAssay (Tox21).
Results filed as inconclusive are left out. Calls of active or inactive are those of the source. Unless noted, calls come from the whole dose curve; as a rule, active = well fitted curve in the direction sought with a large enough effect in the repeat runs; inconclusive = weak or mixed curves; inactive = no such curve, though single readings can be large; an effect the other way counts as inactive or inconclusive.

Key:
[1] = qHTS assay to identify aromatase inhibitors - cell viability counter screen (AID 743084);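 note: cells stimulated with testosterone during compound exposure; nearly all actives have a fitted effect of over 55% in size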
[2] = molecular target: Aryl hydrocarbon receptor (Homo sapiens) (UniProt P35869); assay: qHTS assay to identify small molecule that activate the aryl hydrocarbon receptor (AhR) signaling pathway (AID 743085);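 note: HG2L7.5c1 human HepG2 liver cells with stably integrated DRE-driven firefly reporter; series mostly up to about 70 µM; nearly all actives have a fitted effect of over 15% in size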
Outline: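 Stably transfected human liver carcinoma cells (HG2L7.5c1; 20 DRE-firefly luciferase) were incubated 5 h, dosed, and kept 24 h at 37C. Agonism was scored from increased luciferase luminescence.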

[3] = qHTS assay to identify small molecule that activate the aryl hydrocarbon receptor (AhR) signaling pathway - cell viability counter screen (AID 743086);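 note: HepG2 liver cells carrying the AhR DRE luciferase reporter; series mostly up to about 70 µM; nearly all actives have a fitted effect of over 45% in size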
Outline: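 HepG2-AhR-luc (HG2L7.5c1) cells, 4000/well, treated 24 h at 37 C with compound; viability measured as CellTiter-Fluor fluorescence after 30 min in the same wells as the luciferase read.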

[4] = molecular target: Peroxisome proliferator-activated receptor gamma (Homo sapiens) (UniProt P37231); assay: qHTS assay to identify small molecule agonists of the peroxisome proliferator-activated receptor gamma (PPARg) signaling pathway (AID 743094; active = well fitted activation curve with a large enough effect in the signal ratio in the repeat runs, not every such curve was filed as active; the % refers to the signal ratio)
Outline: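 Following 5 h plating at 37C, PPARg-bla HEK293H cells receive compound or DMSO for 17 h; fluorescence intensity is recorded after LiveBLAzer B/G loading for 1 h at room temperature.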

[5] = qHTS assay to identify small molecule antagonists of the peroxisome proliferator-activated receptor gamma (PPARg) signaling pathway - cell viability counter screen (AID 743194); note: nearly all actives have a fitted effect of over 55% in size
Outline: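 Cytotoxicity counter screen in PPARg-bla HEK293H cells, same wells as reporter assay. Compounds plus 50 nM rosiglitazone (final) for 17 h at 37 C, then viability read by CellTiter-Glo luminescence.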

[6] = qHTS assay for small molecule agonists of the antioxidant response element (ARE) signaling pathway (AID 743202; active = well fitted activation curve with a large enough effect in the signal ratio in the repeat runs, not every such curve was filed as active; the % refers to the signal ratio)
Outline: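 Agonist mode reporter screen: HepG2 cells with ARE-controlled beta-lactamase are incubated with test compounds for 16 h at 37 C, and beta-lactamase activity is measured as fluorescence of cleaved B/G FRET substrate.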

[7] = qHTS assay for small molecule agonists of the antioxidant response element (ARE) signaling pathway - cell viability counter screen (AID 743203; calls by dose curve; note: nearly all actives have a fitted effect of over 55% in size)
Outline: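 Compounds in DMSO were pinned onto ARE-bla HepG2 cells plated 5 hrs earlier at 2,000 cells/well. Sixteen hours later at 37C/5% CO2, CellTiter-Glo was added and luminescence measured after 30 min at room temperature.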

[8] = qHTS assay for small molecule activators of the heat shock response signaling pathway - cell viability counter screen (AID 743209); note: nearly all actives have a fitted effect of over 50% in size
Outline: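 Counter screen for cytotoxicity in HeLa HSE-bla reporter cells. Treatment was 5 h at 37 C; viability was detected by luminescent ATP assay (CellTiter-Glo) in the same wells as the beta-lactamase read.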

[9] = qHTS assay for small molecule activators of the heat shock response signaling pathway (AID 743210; active = well fitted activation curve with a large enough effect in the signal ratio in the repeat runs, with a control signal flat, not every such curve was filed as active; the % refers to the signal ratio;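 note: HeLa cells with beta-lactamase reporter driven by heat shock elements; series mostly up to about 63 µM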)
Outline: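 Quantitative high-throughput format using an engineered HeLa line in which heat shock response elements drive beta-lactamase; after 5 h with compound, cells received a B/G FRET substrate and fluorescence was read.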

[10] = qHTS assay to identify small molecule agonists of the peroxisome proliferator-activated receptor delta (PPARd) signaling pathway - cell viability counter screen (AID 743211); note: nearly all actives have a fitted effect of over 55% in size
Outline: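 In the same wells used for beta-lactamase reporter measurement, cytotoxicity is scored by CellTiter-Glo. HEK293H PPARd-bla cells receive compound for 17 h at 37C following a 5 h settling period.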

[11] = molecular target: Bile acid receptor (Homo sapiens) (UniProt Q96RI1); assay: qHTS assay to identify small molecule antagonists of the farnesoid-X-receptor (FXR) signaling pathway (AID 743217; active = well fitted inhibition curve with a large enough effect in the signal ratio in the repeat runs, not every such curve was filed as active; the % refers to the signal ratio)
Outline: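 In this cell-based antagonist screen, inhibition of CDCA-driven (50 uM final) UAS-beta-lactamase expression in HEK 293T cells was measured by FRET fluorescence following 16 h compound exposure at 37 °C.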

[12] = qHTS assay to identify small molecule agonists of the farnesoid-X-receptor (FXR) signaling pathway - cell viability counter screen (AID 743218); note: nearly all actives have a fitted effect of over 45% in size
Outline: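 After 16 h at 37 C with test compounds, FXR-bla HEK 293T cells were given LiveBLAzer B/G substrate for 2 h at RT and then CellTiter-Glo; luminescence was taken after 30 min.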

[13] = molecular target: Bile acid receptor (Homo sapiens) (UniProt Q96RI1); assay: qHTS assay to identify small molecule agonists of the farnesoid-X-receptor (FXR) signaling pathway (AID 743220; active = well fitted activation curve with a large enough effect in the signal ratio in the repeat runs, not every such curve was filed as active; the % refers to the signal ratio)
Outline: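 Beta-lactamase reporter under UAS control in GeneBLAzer FXR HEK 293T cells (5000/well) measured with LiveBLAzer FRET substrate after 2 h at room temperature. Compound exposure lasted 16 h at 37C.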

[14] = qHTS assay to identify small molecule antagonists of the farnesoid-X-receptor (FXR) signaling pathway - cell viability counter screen (AID 743221; active = well fitted cell-killing curve with a large enough effect in the repeat runs, not every such curve was filed as active; note: nearly all actives have a fitted effect of over 50% in size)
Outline: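 Here viability was scored by luminescence after CellTiter-Glo addition to wells already read for beta-lactamase. Prior treatment: compound plus CDCA (50 uM final), 16 h, 37 C, HEK 293T FXR-bla cells.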

[15] = molecular target: Vitamin D3 receptor (Homo sapiens) (UniProt P11473); assay: qHTS assay to identify small molecule agonists of the vitamin D receptor (VDR) signaling pathway (AID 743222; calls by dose curve)
Outline: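 VDR-bla cells were seeded, left 4 h, treated with compounds in DMSO for 16 h, incubated 2 h at RT with B/G FRET substrate, and read for fluorescence.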

[16] = qHTS assay to identify small molecule antagonists of the peroxisome proliferator-activated receptor delta (PPARd) signaling pathway - cell viability counter screen (AID 743213); note: nearly all actives have a fitted effect of over 50% in size
Outline: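 HEK293H PPARd UAS-bla cells, 5 h pre-incubation, compound + L165041 300 nM final, 17 h 37 C; B/G FRET substrate 2 h RT; then CellTiter-Glo 30 min RT, luminescence.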

[17] = molecular target: Peroxisome proliferator-activated receptor delta (Homo sapiens) (UniProt Q03181); assay: qHTS assay to identify small molecule antagonists of the peroxisome proliferator-activated receptor delta (PPARd) signaling pathway (AID 743215; active = well fitted inhibition curve with a large enough effect in the signal ratio in the repeat runs, not every such curve was filed as active; the % refers to the signal ratio;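 note: cells stimulated with agonist L165041 at 300 nM final during compound exposure; series mostly up to about 62 µM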)
Outline: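 With L165041 present at 300 nM final, compounds were incubated 17 h at 37 C on PPARd UAS-bla HEK293H cells. A FRET-based beta-lactamase substrate was then applied for 2 h at room temperature and fluorescence intensity recorded.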

[18] = molecular target: Vitamin D3 receptor (Homo sapiens) (UniProt P11473); assay: qHTS assay to identify small molecule antagonists of the vitamin D receptor (VDR) signaling pathway (AID 743223; active = well fitted inhibition curve with a large enough effect in the signal ratio in the repeat runs, not every such curve was filed as active; the % refers to the signal ratio)
Outline: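 Inhibition of agonist-driven VDR signalling is scored in VDR-bla cells: 3 nM final 1alpha,25-dihydroxyvitamin D3 plus compound, 16 h at 37C, then beta-lactamase detection by FRET substrate fluorescence after 2 h.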

[19] = molecular target: Peroxisome proliferator-activated receptor delta (Homo sapiens) (UniProt Q03181); assay: qHTS assay to identify small molecule agonists of the peroxisome proliferator-activated receptor delta (PPARd) signaling pathway (AID 743212; calls by dose curve)
Outline: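 Quantitative high-throughput agonist screen in a HEK293H beta-lactamase reporter line under UAS control. Compounds in DMSO, at 37 C. Fluorescence read after 2 h with FRET substrate at room temperature.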

Measured: Potency

Sequence of Vitamin D3 receptor (Homo sapiens) (P11473 whole entry, looked up): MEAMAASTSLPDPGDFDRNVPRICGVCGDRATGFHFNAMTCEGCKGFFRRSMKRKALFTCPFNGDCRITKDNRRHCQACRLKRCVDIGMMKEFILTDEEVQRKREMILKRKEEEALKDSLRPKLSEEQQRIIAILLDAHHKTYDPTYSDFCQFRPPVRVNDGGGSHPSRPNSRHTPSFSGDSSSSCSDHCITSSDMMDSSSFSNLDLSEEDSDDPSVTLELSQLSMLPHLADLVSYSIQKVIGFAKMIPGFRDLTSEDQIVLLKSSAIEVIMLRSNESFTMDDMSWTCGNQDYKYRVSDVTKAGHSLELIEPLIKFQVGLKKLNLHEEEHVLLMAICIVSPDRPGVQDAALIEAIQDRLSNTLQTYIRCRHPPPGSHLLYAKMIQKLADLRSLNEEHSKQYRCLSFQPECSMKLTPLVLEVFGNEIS
Sequence of Peroxisome proliferator-activated receptor gamma (Homo sapiens) (P37231 whole entry, looked up): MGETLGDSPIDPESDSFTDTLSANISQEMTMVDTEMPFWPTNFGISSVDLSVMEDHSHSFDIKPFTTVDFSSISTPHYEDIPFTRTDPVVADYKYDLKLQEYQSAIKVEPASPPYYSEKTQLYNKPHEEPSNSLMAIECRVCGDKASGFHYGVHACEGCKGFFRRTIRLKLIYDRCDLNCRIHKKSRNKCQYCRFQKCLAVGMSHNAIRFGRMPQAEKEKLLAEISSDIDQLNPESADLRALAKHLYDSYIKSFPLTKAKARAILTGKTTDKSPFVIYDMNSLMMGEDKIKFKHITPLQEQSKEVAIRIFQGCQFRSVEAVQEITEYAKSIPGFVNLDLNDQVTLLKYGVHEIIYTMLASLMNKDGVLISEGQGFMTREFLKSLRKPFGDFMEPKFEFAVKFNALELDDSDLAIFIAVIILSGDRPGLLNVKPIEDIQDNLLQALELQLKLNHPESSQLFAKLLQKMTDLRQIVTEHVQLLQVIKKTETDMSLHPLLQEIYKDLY
Sequence of Peroxisome proliferator-activated receptor delta (Homo sapiens) (Q03181 whole entry, looked up): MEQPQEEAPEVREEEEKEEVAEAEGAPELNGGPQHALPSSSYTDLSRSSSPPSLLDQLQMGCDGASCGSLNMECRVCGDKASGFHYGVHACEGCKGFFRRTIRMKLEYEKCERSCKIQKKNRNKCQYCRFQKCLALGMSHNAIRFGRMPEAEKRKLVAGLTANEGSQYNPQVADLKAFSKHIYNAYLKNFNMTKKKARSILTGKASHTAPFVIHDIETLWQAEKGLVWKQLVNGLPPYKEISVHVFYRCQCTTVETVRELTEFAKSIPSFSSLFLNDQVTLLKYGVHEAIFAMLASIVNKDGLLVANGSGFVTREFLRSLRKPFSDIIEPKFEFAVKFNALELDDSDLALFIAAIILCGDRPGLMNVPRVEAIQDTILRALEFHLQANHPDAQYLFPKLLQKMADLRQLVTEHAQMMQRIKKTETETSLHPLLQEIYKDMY
Sequence of Aryl hydrocarbon receptor (Homo sapiens) (P35869 whole entry, looked up): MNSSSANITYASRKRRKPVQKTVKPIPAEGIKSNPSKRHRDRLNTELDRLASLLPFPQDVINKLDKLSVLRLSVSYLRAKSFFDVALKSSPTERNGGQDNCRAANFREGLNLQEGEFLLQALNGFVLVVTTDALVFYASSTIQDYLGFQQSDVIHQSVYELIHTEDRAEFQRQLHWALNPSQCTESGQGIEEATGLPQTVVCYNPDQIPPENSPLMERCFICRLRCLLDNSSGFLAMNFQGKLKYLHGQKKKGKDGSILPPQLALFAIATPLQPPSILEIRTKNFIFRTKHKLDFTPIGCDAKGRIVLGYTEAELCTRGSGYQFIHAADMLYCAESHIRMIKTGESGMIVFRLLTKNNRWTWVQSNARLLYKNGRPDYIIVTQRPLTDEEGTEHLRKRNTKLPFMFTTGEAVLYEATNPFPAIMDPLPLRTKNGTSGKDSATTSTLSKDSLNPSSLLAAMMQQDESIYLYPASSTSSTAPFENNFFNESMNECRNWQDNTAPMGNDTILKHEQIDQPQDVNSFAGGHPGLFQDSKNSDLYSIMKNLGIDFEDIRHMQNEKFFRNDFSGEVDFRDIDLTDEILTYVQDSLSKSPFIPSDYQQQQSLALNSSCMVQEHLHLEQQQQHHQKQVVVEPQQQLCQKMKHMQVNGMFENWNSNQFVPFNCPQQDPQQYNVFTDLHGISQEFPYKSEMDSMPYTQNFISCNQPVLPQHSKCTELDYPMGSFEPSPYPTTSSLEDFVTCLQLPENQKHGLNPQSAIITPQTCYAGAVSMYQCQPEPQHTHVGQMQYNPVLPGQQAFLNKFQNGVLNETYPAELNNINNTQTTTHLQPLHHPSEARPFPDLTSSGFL
Sequence of Bile acid receptor (Homo sapiens) (Q96RI1 whole entry, looked up): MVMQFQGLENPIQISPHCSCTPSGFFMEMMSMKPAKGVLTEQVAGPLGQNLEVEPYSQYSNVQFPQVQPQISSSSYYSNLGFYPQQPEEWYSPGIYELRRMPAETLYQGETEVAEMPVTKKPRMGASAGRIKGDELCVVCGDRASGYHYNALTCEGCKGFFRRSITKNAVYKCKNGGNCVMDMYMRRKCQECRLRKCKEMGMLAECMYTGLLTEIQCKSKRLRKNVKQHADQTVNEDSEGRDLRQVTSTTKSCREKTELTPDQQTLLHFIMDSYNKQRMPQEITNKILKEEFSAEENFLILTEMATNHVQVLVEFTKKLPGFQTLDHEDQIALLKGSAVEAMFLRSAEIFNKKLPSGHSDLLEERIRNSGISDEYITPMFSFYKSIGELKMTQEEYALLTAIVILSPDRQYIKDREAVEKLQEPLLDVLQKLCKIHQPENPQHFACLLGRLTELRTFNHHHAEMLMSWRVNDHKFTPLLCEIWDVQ

O=C(O)C(O)[C@H](O)[C@@H](O)[C@H](O)[C@H](O)CO (some centres not stated)
not listed: [16] | [17] | [18] | [19]
inactive: all other assays above

N[C@@H](CS)C(=O)O
not listed: [11] | [13] | [18] | [19]
inactive: all other assays above

CN(C)CCOC(c1ccc(Cl)cc1)c1ccccn1 (configuration not stated)
not listed: [6] | [7] | [11] | [12] | [13] | [18] | [19]
inactive: all other assays above

CC(CCO)CCCC(C)(C)O (configuration not stated)
not listed: [6] | [11] | [13] | [17] | [18] | [19]
inactive: all other assays above

Nc1[nH]c(=O)ncc1F
not listed: [8] | [11] | [12] | [19]
inactive: all other assays above

NS(=O)(=O)c1cc2c(cc1C(F)(F)F)NC(Cc1ccccc1)NS2(=O)=O (configuration not stated)
not listed: [9] | [11] | [12] | [13] | [17]
inactive: all other assays above

COC[C@H](c1ccc(C(F)(F)F)cc1)N1CCN(C2(C)CCN(C(=O)c3c(C)ncnc3C)CC2)C[C@H]1C
inactive: [1] | [2] | [3] | [4] | [5] | [7] | [19] | [16] | [17] | [15]

CN(C)C(=O)Nc1ccccc1
not listed: [5] | [11] | [12] | [13] | [18]
inactive: all other assays above

CC(=O)O[C@H](CC(=O)[O-])C[N+](C)(C)C
not listed: [6] | [11] | [13] | [15] | [18]
inactive: all other assays above
